Assay results reported in PubChem BioAssay AID2391 (Southern Research Specialized Biocontainment Screening …, 2010).
The whole screen tested about 310,000 compounds, of which about 410 (0.13%) were called active. About 2% were inconclusive and are not listed. The rule behind the calls is not given here. The list is a sample of the results. Entries with a potency or affinity are not part of this list.

Test: inhibition of RSV-induced cytopathic effect – HEp-2 cells, primary 10 µM value included (AID 2391)
Conditions: at 10 µM, active compounds read high

CPE inhibition, inactive:
[O-]/[N+](=C/c1ccco1)c1ccccc1 2.24%
COc1cccc(NC(=O)c2ccccc2C(F)(F)F)c1 1.62%
O=C(c1ccc(Cl)c(S(=O)(=O)N2CCOCC2)c1)N1CCOCC1 -0.1%
CCCCOC(=O)c1ccc(NC(=O)c2ccc(F)cc2F)cc1 3.03%
CCOC(=O)c1sc(NC(=O)Cc2ccc(F)cc2)nc1C 17.9%
NC(=O)CCN1CCN(Cc2nc(C(c3ccccc3)c3ccccc3)no2)CC1 -0.36%
O=S(=O)(Nc1nc2ccccc2s1)c1cnc(Cl)c(Br)c1 0.69%
Cc1ccc(Cn2nnc3c(=O)[nH]c(C4CCCN(S(=O)(=O)c5ccccc5)C4)nc32)cc1 (stereo unspecified) 13%
COC(=O)c1ccccc1S(=O)(=O)N1CCCC(c2nc3c(nnn3Cc3ccc(C)cc3)c(=O)[nH]2)C1 (stereo unspecified) 10.4%
O=c1[nH]c(C2CCCN(S(=O)(=O)c3ccccc3)C2)nc2c1nnn2Cc1ccc2c(c1)OCCO2 (stereo unspecified) 60.4%
O=c1[nH]c(C2CCCN(S(=O)(=O)c3ccccc3)C2)nc2c1nnn2Cc1cccc(Cl)c1 (stereo unspecified) 43%
Cc1ccc(Cn2nnc3c(=O)[nH]c(C4CCCN(S(=O)(=O)c5ccccc5F)C4)nc32)cc1 (stereo unspecified) 4.65%
O=c1[nH]c(C2CCCN(S(=O)(=O)c3ccccc3)C2)nc2c1nnn2Cc1ccccc1F (stereo unspecified) 3.4%
Cc1ccc(Cn2nnc3c(=O)[nH]c(C4CCCN(S(=O)(=O)c5ccc(F)cc5)C4)nc32)cc1 (stereo unspecified) 5.93%
COC(=O)c1ccc(Cn2nnc3c(=O)[nH]c(C4CCCN(S(=O)(=O)c5ccccc5Cl)C4)nc32)cc1 (stereo unspecified) 2.61%
CN1CCN(/C(=N\O)c2nonc2N)CC1 -0.46%
Cc1ccc(-c2[nH]c3cc(C(=O)NCCCn4ccnc4)ccc3c(=O)c2O)cc1 1.07%
O=C(CCN1C(=O)S/C(=C\C=C\c2ccccc2)C1=O)Nc1ccc(O)cc1 -1.82%
CCOC(=O)CC(NC(=O)C(CC)c1ccccc1)c1ccccc1Cl (stereo unspecified) 3.39%
COc1ccc(N2CCN(S(=O)(=O)c3ccc(OC)c(C(=O)N4CCOCC4)c3)CC2)cc1 0.25%
COc1ccccc1C(=O)C1CCCN(C(=O)c2ccccn2)C1 (stereo unspecified) 2.51%
Cc1ccc(CN(C)C(=O)COC(=O)CSc2ccc(C(N)=O)cc2[N+](=O)[O-])cc1 -0.57%
COC(=O)c1ccc(NC(=O)c2ccccc2-c2ccccc2C(=O)O)cc1 0.77%
CCCCCCC(=O)Nc1c2c(nc3ccccc13)N(C)CC2 0.9%
O=C(Nc1ccc(F)cc1F)N1CCCC(c2nc(-c3ccc(F)cc3)no2)C1 (stereo unspecified) 14.7%
O=C(Nc1cccc(Cl)c1)Nc1nnc(CC2=CCCCC2)s1 5.11%
CCOc1ccc(S(=O)(=O)N(C)CC(=O)NCc2ccccn2)cc1Cl 1.39%
COCCN1C(=O)C(CC(=O)Nc2ccc(C(=O)O)cc2)SC1=Nc1ccccc1 (stereo unspecified) 1.29%
COCCN1C(=O)C(CC(=O)Nc2ccc(C(C)=O)cc2)SC1=Nc1ccccc1 (stereo unspecified) 2.47%
COc1ccc(OCc2n[nH]c(=S)n2Cc2ccco2)cc1 2.67%
O=C1CCCC2=C1C(c1ccc(Cl)cc1)C1C(=O)c3ccccc3C1=N2 (stereo unspecified) 58.3%
Cc1ccc(C2C3=C(CCCC3=O)N=C3c4ccccc4C(=O)C32)cc1 (stereo unspecified) 11.5%
CCOc1nc(Nc2ccc(OC)cc2)nc(N2CCOCC2)n1 2.38%
COc1ccc(C(=O)/C=C/NCc2ccc(F)cc2)cc1OC 4.99%
Cc1ccc(C)c(S(=O)(=O)N2CCCOC2CNC(=O)C(=O)NCc2cccs2)c1 (stereo unspecified) 1.48%
CCN(CC)c1ccc(CN(C(=O)c2cccs2)C2CCS(=O)(=O)C2)cc1 (stereo unspecified) 1.38%
COc1ccc(NC(=O)Nc2cc3oc4ccccc4c3cc2OC)cc1 9.45%
COc1cc2c(cc1NC(=O)Nc1ccc(C)cc1)oc1ccccc12 33%
CCS(=O)(=O)Nc1ccc(C2=NN(S(=O)(=O)CC)C(c3cccs3)C2)cc1 (stereo unspecified) 2.5%
Cc1ccc(CS(=O)Cc2ccc(C(=O)NCC(C)c3ccccc3)o2)cc1 (stereo unspecified) 1.69%
COCCCNC(=O)CN(c1cc(Cl)ccc1OC)S(C)(=O)=O 0.7%
O=C(O)c1ccc(-c2nc(-c3ccccc3Cl)cs2)cc1 15.1%
C=CCNC(=O)c1ccc(-c2nc(-c3ccc(Cl)cc3Cl)cs2)cc1 3.05%
CCOc1ccc(C(C(=O)NC2CCCC2)N(CCOC)C(=O)CNC(=O)c2ccco2)cc1 (stereo unspecified) 0.14%
CCC(C)NCC(=O)Nc1cc(S(=O)(=O)N(CC)c2ccccc2)ccc1Cl (stereo unspecified) 10.6%
CCN(c1ccccc1)S(=O)(=O)c1ccc(Cl)c(NC(=O)CSc2nncs2)c1 14.1%
CCN(c1ccccc1)S(=O)(=O)c1ccc(OC)c(NC(=O)Cc2ccc(OC)c(OC)c2)c1 8.13%
Nc1nc(SCC(=O)Nc2cc(S(=O)(=O)N3CCOCC3)ccc2Cl)n[nH]1 0.46%
CCN(c1ccccc1)S(=O)(=O)c1ccc(Cl)c(NC(=O)CSc2nncn2C)c1 4.02%
CS(=O)(=O)c1ccc(Cl)c(NC(=O)CSc2n[nH]c(N)n2)c1 -0.18%
CCN(c1ccccc1)S(=O)(=O)c1ccc(Cl)c(NC(=O)CSc2nnc(C)s2)c1 17.6%
CCN(c1ccccc1)S(=O)(=O)c1ccc(OC)c(NC(=O)Cc2ccc(F)cc2)c1 13.4%
CCC(=O)NC(=S)Nc1ccc2oc(-c3ccc(OC)cc3)nc2c1 -0.44%
Cc1[nH]c2c(Cl)cccc2c(=O)c1CN1CCCCCC1 -1.59%
CC(=O)c1ccc(C(=O)NC2CCCN(Cc3ccccc3F)C2)cc1 (stereo unspecified) -0.91%
Cc1nc(N)nc(N/N=C/c2c(F)cccc2Cl)n1 0.02%
